Experimental data taken from PubChem BioAssay.
Several values for one entry are separate records, joined by “and”; a condition that tells them apart may be missing. Equal values may be shown once. A number with no mark means an inactive call.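 The calls were made as follows, unless noted: active = compounds whose cell count with miR-34 switched on is under 0.7 times the count with it off; inactive = the rest.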

Test: compounds altering Cy5-DNA-NS3h complex signal – biochemical, LOPAC1280, artefact control for HCV NS3 helicase inhibitor project (AID 687037; call rule not given here)
Conditions: Cy5-DNA-NS3h complex fluorescence interference counterscreen
With `O=C1CC[C@@]2(O)C3Cc4ccc(O)c5c4C2(CCN3CC2CC2)[C@H]1O5` (some centres not stated) the fluorescence ratio (interference) was 1. For `N=C(N)c1ccc(CS(=O)(=O)F)cc1`, the fluorescence ratio (interference) was 1. With `NC(CP(=O)(O)O)C(=O)O` (configuration not stated) the fluorescence ratio (interference) was 1. For `C[C@]12Cc3cn4c(nc3C=C1CCC1C2CC[C@@]2(C)[C@H]1CC[C@@]2(O)C#N)nc1ccccc14` (some centres not stated), the fluorescence ratio (interference) was 1. `CC(N)c1cccc(Cl)c1Cl` (configuration not stated) gave a fluorescence ratio (interference) of 1. Molecule `C=CCN1CC[C@]23CCCCC2[C@H]1Cc1ccc(O)cc13` (some centres not stated) has a fluorescence ratio (interference) of 1. `O=C1/C(=C/c2ccccc2)C[C@@]2(O)[C@H]3Cc4ccc(O)c5c4[C@@]2(CCN3CC2CC2)[C@H]1O5` gave a fluorescence ratio (interference) of 1. Molecule `COc1ccc2c(c1)C13CCCCC1C(C2)N(C)CC3` (configuration not stated) has a fluorescence ratio (interference) of 1.1. Molecule `N[C@@]1(C(=O)O)CC[C@@H](C(=O)O)C1` has a fluorescence ratio (interference) of 1. In the case of `C=CCN1C[C@@H](C)N([C@H](c2ccc(C(=O)N(CC)CC)cc2)c2cccc(OC)c2)C[C@@H]1C`, the fluorescence ratio (interference) is reported as 1. Molecule `N#CC(=Cc1ccc(O)c(O)c1)C(N)=S` has a fluorescence ratio (interference) of 0.9. `CCNC(=O)[C@H]1O[C@@H](n2cnc3c(N)ncnc32)C(O)[C@H]1O` (some centres not stated) gave a fluorescence ratio (interference) of 1. Molecule `C[C@@H]1O[C@H](C[N+](C)(C)C)C[C@H]1O` has a fluorescence ratio (interference) of 1. Molecule `c1ccc2cc(CC3=NCCN3)ccc2c1` has a fluorescence ratio (interference) of 1. Molecule `C=CCN1CCC23c4c5ccc(O)c4O[C@H]2C(=O)CC[C@@]3(O)C1C5` (some centres not stated) has a fluorescence ratio (interference) of 1. With `CCCCCCCCCCCCCC(=O)O[C@@H]1[C@@H](C)[C@@]2(O)[C@@H](C=C(CO)C[C@@]3(O)C(=O)C(C)=C[C@@H]23)C2C(C)(C)[C@@]21OC(C)=O` (some centres not stated) the fluorescence ratio (interference) was 1. For `Oc1ccc2c3c1O[C@H]1c4[nH]c5ccccc5c4C[C@@]4(O)C(C2)N(CC2CC2)CCC314` (some centres not stated), the fluorescence ratio (interference) was 1. In the case of `COc1cc(C(O)CN)ccc1O` (configuration not stated), the fluorescence ratio (interference) is reported as 1. Work on `NC1CC1c1ccccc1` (configuration not stated) yielded a fluorescence ratio (interference) of 1. `C[C@@H]1O[C@@H](O[C@H]2C[C@@H](O)[C@]3(CO)[C@@H]4C(CC[C@]3(O)C2)[C@@]2(O)CC[C@H](C3COC(=O)C3)[C@@]2(C)C[C@H]4O)[C@H](O)[C@H](O)[C@H]1O` (some centres not stated) gave a fluorescence ratio (interference) of 1. Work on `NC(CCP(=O)(O)O)C(=O)O` (configuration not stated) yielded a fluorescence ratio (interference) of 1.

Test: viability loss with induced miR-34 in A549 – imaging, A549 dox-inducible miR-34, nuclei and caspase counts, primary screen (AID 1347080); also: test concentration not given here
Conditions: A549 miR-34 inducible, Hoechst nuclei count, 48 h; active compounds read low
`CC(C)(C)OC(=O)NC1[C@H]2CNC[C@@H]12` (some centres not stated) showed a fold change of 1.05. Molecule `O=C1CC[C@@]2(O)C3Cc4ccc(O)c5c4C2(CCN3CC2CC2)[C@H]1O5` (some centres not stated) has a fold change of 1.1. In the case of `N=C(N)c1ccc(CS(=O)(=O)F)cc1`, the fold change is reported as 1.04. Work on `NC(CP(=O)(O)O)C(=O)O` (configuration not stated) yielded a fold change of 1.01. For `CCCCC/C=C\C/C=C\CCCCCCCC(=O)NCCO`, the fold change was 1.09 and 1.06. `CCCCCCCCCCCCCCCCOC[C@@H](COP(=O)([O-])OCC[N+](C)(C)C)OC(C)=O` showed a fold change of 0.883. In the case of `CCCCC/C=C\C/C=C\C/C=C\CCCCCCC(=O)NCCO`, the fold change is reported as 0.972 and 1.13. For `CCCCC/C=C\C/C=C\C/C=C\C/C=C\CCCC(N)=O`, the fold change was 1.05 and 1.02. For `CCCCC/C=C\C/C=C\C/C=C\C/C=C\CCCCCC(=O)NCCO`, the fold change was 1.02 and 1.04. Molecule `CCCCC/C=C\C[C@@H](/C=C/C=C\C/C=C\CCCC(=O)O)OO` has a fold change of 0.888. For `CCCCC/C=C\C=C\[C@H](CCCCCCCC(=O)O)OO`, the fold change was 0.93. With `C[C@]12Cc3cn4c(nc3C=C1CCC1C2CC[C@@]2(C)[C@H]1CC[C@@]2(O)C#N)nc1ccccc14` (some centres not stated) the fold change was 1.02. Work on `CC(N)c1cccc(Cl)c1Cl` (configuration not stated) yielded a fold change of 1.05. `C=CCN1CC[C@]23CCCCC2[C@H]1Cc1ccc(O)cc13` (some centres not stated) gave a fold change of 1.09. In the case of `Clc1ccc(C2CC3CCC2N3)cn1` (configuration not stated), the fold change is reported as 0.945. Molecule `O=C1/C(=C/c2ccccc2)C[C@@]2(O)[C@H]3Cc4ccc(O)c5c4[C@@]2(CCN3CC2CC2)[C@H]1O5` has a fold change of 1.23. `COc1ccc2c(c1)C13CCCCC1C(C2)N(C)CC3` (configuration not stated) showed a fold change of 1.04. For `CCCC[C@H]1C(=O)O[C@H](C)[C@H](NC(=O)c2cccc(NC=O)c2OC)C(=O)O[C@@H](C)[C@@H]1OC(=O)CC(C)C`, the fold change was 1.28. `CCCCC[C@@H](/C=C/C=C\CCCCCCCC(=O)O)OO` showed a fold change of 0.981. For `CCCCC/C=C\C/C=C\C/C=C\C=C\[C@H](CCCC(=O)O)OO`, the fold change was 0.99. With `N[C@@]1(C(=O)O)CC[C@@H](C(=O)O)C1` the fold change was 1.04.
